A selection: hits, their analogues and other compounds. The true share with any hit is near 3.5%.
GPR151 ag = activators of human GPR151, primary screen, cell-based, PathHunter beta-arrestin, luminescence; G-protein coupled receptor 151 (Homo sapiens), Q8TDV0; PathHunter beta-arrestin GPR151 cells; activation, % at 11.2 µM; hit rate 1% among 650,000; AID 1508602, 2020; in the data active means activation above about 4.9%;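 further: 0% = median of compound wells and 100% = cells with positive control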
Target sequence (Q8TDV0 whole entry, looked up): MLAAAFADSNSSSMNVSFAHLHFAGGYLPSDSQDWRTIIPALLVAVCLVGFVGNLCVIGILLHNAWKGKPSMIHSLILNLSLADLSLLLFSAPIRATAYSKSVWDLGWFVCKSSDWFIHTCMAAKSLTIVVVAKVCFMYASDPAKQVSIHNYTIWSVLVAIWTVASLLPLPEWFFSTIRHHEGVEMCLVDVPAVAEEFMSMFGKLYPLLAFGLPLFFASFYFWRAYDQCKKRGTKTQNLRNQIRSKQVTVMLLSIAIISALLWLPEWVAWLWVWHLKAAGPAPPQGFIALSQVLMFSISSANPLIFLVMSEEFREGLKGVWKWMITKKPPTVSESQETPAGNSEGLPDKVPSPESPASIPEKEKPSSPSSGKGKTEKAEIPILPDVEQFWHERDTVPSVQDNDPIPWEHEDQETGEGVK
FBW7 activator = FBW7 E3 ligase activators, primary screen, biochemical, AlphaScreen, human; AlphaScreen FBW7–phospho-cyclin E peptide binding, activator screen; normalized activity (activation), % at 26.1 µM; hit rate 0.13% among 650,000; F-box/WD repeat-containing protein 7 (Homo sapiens), Q969H0; in the data active means normalized activity above about 1.9%;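 further: purified mutant Fbw7 with reduced substrate affinity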
TEAD-YAP inh = TEAD-YAP interaction inhibition, primary screen, TEAD-YAP interaction inhibitor project, luminescence, HEK-TIYL cells; TEAD-Gal4/YAP UAS-luciferase luminescence; inhibition, % at 9.12 µM; hit rate 1.4% among 640,000; AID 1259422, 2018; in the data active means inhibition above about 32%;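 further: 0% = median of test compound wells and 100% = reference inhibitor wells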
MITF inh = MITF inhibitors, primary screen, biochemical, AlphaScreen, human; hit rate 0.91% among 650,000; inhibition, % at 2.6 µM; AlphaScreen MITF homodimerization, bead proximity signal; Microphthalmia-associated transcription factor (Homo sapiens), O75030; in the data active means inhibition above about 50%;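 further: 0% = vehicle wells with protein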
MITF confirm = MITF inhibitors, retest of hits, confirmation, biochemical, AlphaScreen, triplicate; shares compounds with MITF inh; AlphaScreen MITF homodimerization, biotin/His-MITF beads; inhibition, % at 2.6 µM; hit rate 16% among 4,700;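 active means inhibition above a cutoff derived from the DMSO control wells, cut at about 28% in these data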;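 further: 0% = MITF dimer wells with DMSO only; inhibitors lower the bead chemiluminescence by keeping MITF from dimerizing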
AlphaScreen DR = AlphaScreen optical interference compounds, dose response, counter-screen, biochemical, HTS; IC50, µM; hit rate 6% among 480; AlphaScreen optical interference counterscreen, cell-free; shares compounds with MITF inh; call rule not given here
AS interf ctr = AlphaScreen optical interference compounds, counter-screen for MITF inhibitor project, biochemical, triplicate. hit rate 7.6% among 4,700. shares compounds with MITF inh. LysRS AlphaScreen counterscreen, signal interference. inhibition, % at 2.6 µM;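 active means inhibition above a cutoff derived from the DMSO control wells, cut at about 30% in these data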
Active calls of the source: *.

O=C(c1ccccc1)n1cc([N+](=O)[O-])cn1 was read as GPR151 ag 0, FBW7 activator 0, TEAD-YAP inh 2 and MITF inh 0.
Screening COCCNc1ccc2ncc(-c3cccc(C(C)=O)c3)n2n1 returned GPR151 ag 3, FBW7 activator 0, TEAD-YAP inh 7 and MITF inh -5.
Screening Cc1cc(NCc2nc3ccccc3[nH]2)nc(Nc2ccc3ncccc3c2)n1 returned GPR151 ag -2, FBW7 activator 0, TEAD-YAP inh -29 and MITF inh 2.
For C=CCc1cc(C)ccc1OCCNCCOC the results were GPR151 ag 0, FBW7 activator 0, TEAD-YAP inh 4, MITF inh 53*, MITF confirm -1 and AS interf ctr -4.
CCOC(=O)c1sc(NC(=O)CN2C(C)CCCC2C)c(C(=O)OCC)c1C (stereo not drawn) was read as GPR151 ag 2, FBW7 activator 0, TEAD-YAP inh -3, MITF inh 58*, MITF confirm -5 and AS interf ctr 3.
`COc1cc(CN2CCN(C(=O)CC(C)C)CC2)cc(OC)c1` gave GPR151 ag 0, FBW7 activator 0, TEAD-YAP inh 2, MITF inh 53*, MITF confirm 11 and AS interf ctr 10.
`N#C/C(=C\c1ccc(OCC(=O)NCC2CCCO2)cc1)C(=O)NCc1ccccc1` (stereo not drawn) gave GPR151 ag 1, FBW7 activator 0, TEAD-YAP inh 7 and MITF inh -22.
For CCC(C)(C)c1ccc(OCCOCCn2cncn2)c(Cl)c1 the results were GPR151 ag 2, FBW7 activator 0, TEAD-YAP inh 8, MITF inh 67*, MITF confirm 0 and AS interf ctr 3.
O=[N+]([O-])c1cccc(CN2CCC(N3CCN(c4ccccc4)CC3)CC2)c1 was read as GPR151 ag 0, FBW7 activator 0, TEAD-YAP inh 2, MITF inh 74*, MITF confirm 1 and AS interf ctr 4.
For CCOc1ccc(-n2c(=O)c3sccc3n(CC(=O)N(CC)CC)c2=O)cc1 the results were GPR151 ag 0, FBW7 activator 0, TEAD-YAP inh 2 and MITF inh 1.
CN(CCc1ccccn1)Cc1cccc([N+](=O)[O-])c1 was read as GPR151 ag -1, FBW7 activator 0, TEAD-YAP inh -1 and MITF inh 47.
Screening COc1ccccc1Oc1ccc(N2C(=O)C3C4C=CC(C4)C3C2=O)cc1 (stereo not drawn) returned GPR151 ag 2, FBW7 activator 1, TEAD-YAP inh 6 and MITF inh 11.
Screening CCCS(=O)(=O)N1CCN(Cc2ccc(OC)c(Br)c2)CC1 returned GPR151 ag 1, FBW7 activator 0, TEAD-YAP inh 6 and MITF inh 11.
For C=CCc1cc(Cl)ccc1OCCCN1CCN(C)CC1 the results were GPR151 ag 1, FBW7 activator 0, TEAD-YAP inh 7, MITF inh 79*, MITF confirm 4 and AS interf ctr 10.
Screening CC(=O)N1CCC(=NNc2nc3ccccc3[nH]2)CC1 returned GPR151 ag 1, FBW7 activator 0, TEAD-YAP inh -26, MITF inh 82*, MITF confirm 30* and AS interf ctr 50*.
Screening CCC(CC)C(=O)Nc1cccc(C(=O)Nc2ccc3c(c2)OCCO3)c1 returned GPR151 ag 1, FBW7 activator 0, TEAD-YAP inh -66 and MITF inh 9.
`O=C(O)CCCC[C@H]1SC[C@H]2NC(=O)N[C@H]21` gave GPR151 ag 1, FBW7 activator -1, TEAD-YAP inh -12, MITF inh 117*, MITF confirm 123* and AS interf ctr 101*.
For O=C(Nc1cc(Cl)ccc1C(=O)O)c1ccc2c(c1)C(=O)N(CC1CCCO1)C2=O (stereo not drawn) the results were GPR151 ag 2, FBW7 activator 0, TEAD-YAP inh 7 and MITF inh -6.
Screening COc1ccc(CN2CCN(Cc3ccc(Cl)cc3)CC2)c(OC)c1OC returned GPR151 ag -1, FBW7 activator 0, TEAD-YAP inh 10, MITF inh 82*, MITF confirm 10 and AS interf ctr 18.
For CCc1nc2ccccc2c(NC(=O)CN2CCCC2)c1C the results were GPR151 ag 1, FBW7 activator 0, TEAD-YAP inh 8, MITF inh 65*, MITF confirm -14 and AS interf ctr -3.
For CC(C)CC(c1nnnn1CC1CCCO1)N1CCN(c2cccc(Cl)c2)CC1 (stereo not drawn) the results were GPR151 ag 0, FBW7 activator 0, TEAD-YAP inh 2, MITF inh 84*, MITF confirm 3 and AS interf ctr 9.
`Nc1nonc1-c1nc2ccccc2n1CC1CC1` gave GPR151 ag 0, FBW7 activator 0, TEAD-YAP inh 3 and MITF inh -11.
For CN(C)CCCN1C(=O)C(=O)/C(=C(\O)c2ccccc2)C1c1ccco1 (stereo not drawn) the results were GPR151 ag 0, FBW7 activator 0, TEAD-YAP inh -1, MITF inh 75*, MITF confirm -4 and AS interf ctr -12.
`O=C1CCCN1CCCNc1nc(-c2ccccc2)nc2c1ncn2-c1ccsc1` gave GPR151 ag 1, FBW7 activator 0, TEAD-YAP inh 30 and MITF inh 10.
COc1ccc(C(=O)N2CCN(Cc3ccccc3)CC2)cc1 was read as GPR151 ag 0, FBW7 activator 0, TEAD-YAP inh 1 and MITF inh 47.
`O=C1Nc2ccccc2NC(=O)C2C3c4ccccc4C(c4ccccc43)C12` (stereo not drawn) gave GPR151 ag 1, FBW7 activator 0, TEAD-YAP inh 17 and MITF inh -8.
`COc1cc(CN2CCN(C(=O)CC(C)C)CC2)cc(OC)c1OC` gave GPR151 ag 1, FBW7 activator 0, TEAD-YAP inh 4, MITF inh 70*, MITF confirm 6 and AS interf ctr 2.
For CCCNC(=O)CSc1nc(-c2ccco2)cc(C(F)(F)F)n1 the results were GPR151 ag 0, FBW7 activator 0, TEAD-YAP inh 10 and MITF inh 3.
